# Measurements: PubChem BioAssay (NCI)
# The panel holds about 83,000 compounds, 20% with a hit somewhere; the sample as a whole holds those more often.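 Cell lines were cultured in 96-well plates, exposed to a single compound concentration, and assessed for percent growth 48 hours later.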 Values without a mark were called inactive. Activity calls are given as the source filed them. The calls were made as follows: active = growth percent below 10; inactive = the rest.
# Experiments:
# Assay in all cases: NCI-60 one-dose screen, 48 h (100 = growth as untreated, 0 = no growth, -100 = all killed)
# Conditions in all cases: 10 µM unless noted
# [1] = system: HCT-15 colon
# [2] = system: HT29 colon
# [3] = system: SNB-75 CNS
# [4] = system: SNB-19 CNS
# [5] = system: PC-3 prostate
# [6] = system: SK-MEL-5 melanoma
# [7] = system: UACC-62 melanoma
# [8] = system: SK-MEL-28 melanoma
# [9] = system: LOX IMVI melanoma
# [10] = system: U251 CNS
Structure (SMILES),growth [1],growth [2],growth [3],growth [4],growth [5],growth [6],growth [7],growth [8],growth [9],growth [10] [%]
COC(=O)[C@@H](C[C@H](Cc1ccccc1)NC(=O)c1csc([C@@H](C[C@H](C(C)C)N(C)C(=O)[C@@H](NC(=O)[C@H]2CCCCN2C)C(C)C)OC(C)=O)n1)NC(=O)OCc1ccccc1,9.05% [9.5 µM] (active),-19.6% [9.5 µM] (active),25.6% [9.5 µM],25.4% [9.5 µM],32.2% [9.5 µM],-3.63% [9.5 µM] (active),27.1% [9.5 µM],-52.6% [9.5 µM] (active),–,–
COC1=CC(=O)O[C@@H](/C=C/c2ccc3c(c2)OCO3)C1,103%,111%,116%,101%,83.5%,116%,94%,120%,98.2%,–
Cc1ccc(S(=O)(=O)F)cc1C(=O)O,102%,100%,76.8%,97.5%,110%,102%,109%,110%,–,–
COC(=O)[C@@H](C)C[C@H](Cc1ccccc1)NC(=O)c1csc([C@@H](C[C@H](C(C)C)N(C)C(=O)C2(NC(=O)[C@H]3CCCCN3C)CC2)OC(C)=O)n1,20.5%,9.71% (active),26.5%,68.2%,12.3%,-40.2% (active),41.1%,58.7%,3.04% (active),–
COc1ccc(C(=O)c2sc3nc4c(cc3c2N)N2CCC4CC2)cc1OC,96.4%,105%,83.9%,108%,–,48.2%,89.9%,96.1%,85.4%,–
COC(=O)[C@@H](C)C[C@H](Cc1ccccc1)NC(=O)c1csc([C@@H](C[C@H](C(C)C)N(C)C(=O)[C@@H](NC(=O)[C@H]2CCCCN2C)C(C(F)(F)F)C(F)(F)F)OC(C)=O)n1,22.3%,14.4%,14.9%,23.2%,27.2%,-18.5% (active),26.4%,71.5%,13.5%,–
C=C(C)[C@@]12OC3(/C=C/C=C/CCCCC)O[C@@H]1[C@@H]1[C@@H]4O[C@]4(CO)[C@@H](O)[C@]4(O)C(=O)C(C)=C[C@H]4[C@@]1(O3)[C@H](C)[C@H]2OC(=O)c1ccccc1,67.1%,14.1%,56.6%,92.8%,28.6%,–,59.7%,81.5%,50.9%,–
C[C@]12CCc3sc(NCCc4ccccc4)nc3C1=CC[C@@H]1[C@@H]2CC[C@]2(C)C(=O)CC[C@@H]12,22.5%,34.3%,85.5%,80.2%,38.8%,66%,75.6%,83.3%,70.2%,–
COc1cc(C=Nc2cccc(Br)c2)ccc1N(CCCl)CCCl,82.4%,63.4%,69.1%,91.9%,68.4%,86%,76.1%,116%,68.7%,–
CC[C@H](C)[C@H](NC(=O)[C@H]1CCCCN1C)C(=O)N(C)[C@H](CC(=O)c1nc(C(=O)N[C@@H](Cc2ccccc2)C[C@H](C)C(=O)O)cs1)C(C)C,99.2%,78%,49.3%,55.5%,78.3%,56.1%,32.2%,81.3%,47.2%,–
CC(=O)[O][Hg][c]1c(N)c(C)cc(C)c1F,-14.2% (active),10% (active),32%,112%,51.9%,41%,27.8%,-39.1% (active),-70.1% (active),–
Nc1nnnc2nc[nH]c12,20.9%,38.4%,45.8%,–,11.5%,33.8%,-50.9% (active),14.8%,6.61% (active),19.4
NC(=O)CNc1ccc([As]=[As]c2ccc(NCC(N)=O)cc2)cc1 (configuration not stated),44.1%,38.9%,24.5%,48.6%,58.3%,23.7%,26.1%,74.6%,26.2%,–
CC(=O)/C=C/c1ccc2c(c1)OCO2,99.7%,106%,79.2%,84.6%,95.8%,100%,90.2%,107%,109%,–
CCN(CCO)C(Cc1ccccc1)c1ccccc1 (configuration not stated),94.3%,98.5%,99.8%,119%,94.9%,104%,107%,101%,92.6%,–
Cc1ccc(C(=O)NCCCOc2ccc(N)cc2Cl)cc1S(=O)(=O)F,89.4%,101%,75.1%,95.1%,105%,97.2%,100%,104%,85.5%,–
CCC(CC)CC1(C)CC2(C)CCOC2OO1 (configuration not stated),104%,100%,98.8%,103%,99.8%,98.5%,95.4%,109%,102%,–
COC(=O)[C@]12CCC(C)(C)C[C@H]1[C@H]1C(=O)C[C@@H]3[C@@]4(C)C[C@@]5(CC(C)(C)[C@@H]4CC[C@@]3(C)[C@]1(C)CC2)OO[C@@](C)(C(F)(F)F)O5,95.3%,102%,74.9%,91.7%,86.7%,99.5%,84.3%,107%,95.7%,–
CCOC(=S)S[C@H]1C[C@@H]2[C@H](CC[C@]3(C)C(=O)CC[C@@H]23)[C@@]2(C)CCC(=O)C=C12,101%,111%,93.1%,99.5%,106%,103%,94.3%,104%,97.9%,–
COc1cccc(C=NC(Cc2cnc[nH]2)C(=O)O)c1O (configuration not stated),108%,100%,86.3%,96.1%,51.5%,94.2%,95.6%,103%,100%,–
O=C(CCCCCNC1=CC(=O)c2ccccc2C1=O)NCCC[Te]c1ccccc1,-20.1% (active),-47.5% (active),-26% (active),5.42% (active),-0.995% (active),-92.9% (active),-27.7% (active),-42% (active),-22.1% (active),–
CN(C)CC(C(=O)Cc1ccccc1)c1ccccc1 (configuration not stated),37.2%,30%,73.4%,100%,73.2%,97.2%,112%,96.5%,–,–
CC(=O)O[C@H]1CC[C@@]2(C)C(=CC[C@H]3[C@@H]4C[C@@H](N5CC5)[C@H](C(C)=O)[C@@]4(C)CC[C@@H]32)C1,91.6%,85.9%,79.2%,100%,77.9%,85.2%,92.8%,102%,87.6%,–
[Au+].[N-]=C=O.c1ccc(CN2[CH-]N(Cc3ccccc3)C(c3ccccc3)=C2c2ccccc2)cc1,51.9%,88.4%,79.2%,58.7%,84.1%,96.9%,78%,92.8%,94.7%,–
CN[C@]1(c2ccccc2Cl)CCCC[C@H]1NCCCN1CCN(C)CC1,99%,96%,82%,102%,91.5%,97.7%,104%,112%,96.4%,–
CC[C@H](C)[C@H](NC(=O)[C@H]1CCCCN1C)C(=O)N(C)[C@H](C[C@@H](O)c1nc(C(=O)N[C@@H](Cc2ccccc2)C[C@H](C)C(=O)O)cs1)C(C)C,96.5%,83.1%,59.7%,65.2%,81.2%,63.7%,41.1%,82.8%,52.2%,–
CC[C@H](C)[C@H](NC(=O)[C@H]1CCCCN1C)C(=O)N(C)[C@H](C[C@@H](OC(C)=O)c1nc(C(=O)NC23CC(C(=O)OC)(C2)C3)cs1)C(C)C,6.1% (active),-9.84% (active),15%,29%,23.6%,-65.7% (active),44.3%,60.8%,4.9% (active),–
CCCCNC(c1ccc(Cl)cc1)C(O)c1ccc(Cl)cc1 (configuration not stated),32.7%,4.8% (active),61.9%,54.6%,42.2%,32.7%,19.2%,45.6%,-75.6% (active),–
